D1 antag = blocks dopamine activation of the human D1 receptor. HEK293 TREx D1 cells, calcium flux, dopamine EC80; stronger effect = lower value. 360,000 compounds, 3.2% hits. activity change, negative = inhibition, % at 10 µM. AID 504652. P21728; in the data active = activity change below about -30%
Target sequence (P21728 whole entry, looked up): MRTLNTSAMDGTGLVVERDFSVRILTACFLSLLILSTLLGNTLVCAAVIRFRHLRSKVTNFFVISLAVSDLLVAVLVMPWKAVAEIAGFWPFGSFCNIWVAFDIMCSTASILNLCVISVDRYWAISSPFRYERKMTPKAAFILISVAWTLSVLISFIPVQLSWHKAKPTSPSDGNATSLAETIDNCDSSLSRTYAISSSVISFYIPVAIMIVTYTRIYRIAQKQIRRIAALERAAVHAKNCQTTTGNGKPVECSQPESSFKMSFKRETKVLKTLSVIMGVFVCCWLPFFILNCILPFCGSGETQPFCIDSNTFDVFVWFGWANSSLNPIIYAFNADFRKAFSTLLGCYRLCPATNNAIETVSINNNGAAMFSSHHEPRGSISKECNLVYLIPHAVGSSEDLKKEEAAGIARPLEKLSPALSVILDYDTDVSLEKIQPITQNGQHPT
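Calcium flux readout: force-coupled, inducible Hek293 Trex D1 line, cells induced overnight at 30 C with tetracycline, dye-loaded 30–90 min at RT. Antagonism scored against EC80 dopamine challenge given 180 s after compound.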
TRHR agonist = activates the human TRH receptor; TRHR cells, calcium flux fluo-8, FDSS agonist mode; 360,000 compounds, 0.18% hits; activation, % at 2 µM; AID 493084
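In this calcium-flux screen, cells bearing human TRHR are dye-loaded with fluo-8, baselined for 10 cycles, then exposed to library compounds; positive kinetic calcium responses during the agonist phase mark hits, with TRH as control.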
D1 potentiator = human D1 dopamine receptor positive modulation. potentiation, % at 10 µM. AID 504651. HEK293 TREx D1 cells, calcium flux, dopamine EC20 potentiation. 360,000 compounds, 0.036% hits; in the data active = potentiation above about 30%
GRP78 ERSR act = inducers of ER stress response in human glioma cells. U87-MG GRP78 promoter luciferase reporter, 16 h. Potency, µM, usual class: activators. 420,000 compounds, 0.02% hits; active = well fitted activation curve with a large enough effect; also: series mostly up to about 76 µM; nearly all actives have a fitted effect of over 35% in size
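Stably transfected U87-MG glioma cells carrying a GRP78-based luciferase sensor; 16 h compound incubation. Luminescence end-point read 10 min after Bright-Glo addition at room temperature.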
TRHR enhancer = allosteric enhancers of human TRH receptor; TRHR cells, fluo-8 calcium fluorescence, EC20 TRH enhancement; enhancement, % at 2 µM; 360,000 compounds, 0.66% hits; in the data active = enhancement above about 30%
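Enhancer read-out: after compound pinning and an initial kinetic agonist-mode read, an EC20 of TRH (10 nM final) was injected and fluo-8 calcium signal (Ex 480/Em 530) followed at 1 s/cycle for 100 cycles in TRHR-expressing cells.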
D1 agonist = agonists of human D1 dopamine receptor; HEK293 T-REx D1 cells, calcium flux, agonist mode; P21728; activation, % at 2 µM; 360,000 compounds, 1% hits; AID 504660
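Tetracycline-induced HEK293 TREx D1 cells, force-coupled to calcium signalling, were dye-loaded with a no-wash calcium kit. Compound was pin-added after a 10 s baseline. Fluorescence was read kinetically at 1 cycle/s for 180 s, with calcium rises flagged as agonism.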
A number is an active result; . = inactive; / = no result given. Most compounds without a hit are left out; they make up all but 4% or so of the library. Rule as the data show it, unless noted: active = activation above about 30%; inactive = the rest.

SMILES	D1 antag	TRHR agonist	D1 potentiator	GRP78 ERSR act	TRHR enhancer	D1 agonist
COC(=O)c1cc(S(=O)(=O)N2CCN(c3ccc(C(C)=O)cc3)CC2)c[nH]1	-32	.	.	.	.	.
CC1(c2ccc(OC(F)F)cc2)NC(=O)N(CC(=O)Nc2ccc(Cl)cc2F)C1=O (stereo not given)	.	.	.	.	.	36
Nc1ncnc2c1ncn2[C@@H]1O[C@H](C(=O)NS(=O)(=O)c2ccccc2[N+](=O)[O-])[C@@H](O)[C@H]1O	/	/	/	.	/	/
O=c1/c(=C\c2ccc(O)cc2)sc2n1C(c1ccccc1)C(c1ccccc1)=NN=2 (stereo not given)	-51	.	.	.	.	33
C[C@@H](NC(=O)C1(c2ccccc2)CCN(C(=O)OC(C)(C)C)CC1)C(=O)N[C@@H](C(=O)O)c1ccccc1	-52	.	.	.	.	.
Cc1ccc(S(=O)(=O)N2[C@@H](c3ccc(Cl)cc3)C(C(=O)O)=CC[C@H]2c2cccc(Cl)c2)cc1	.	.	.	.	.	.
CCOC(=O)C1=C(C)NC(=O)NC1c1ccc(N(C)C)cc1 (stereo not given)	-30.8	.	.	.	.	.
CCCC(=O)NC1=C(Cl)C(=O)c2ccccc2C1=O	/	/	/	.	/	/
COc1ccc(S(=O)(=O)CCC(=O)N2CCN(c3ccc(C(C)=O)cc3)CC2)cc1	-39	.	.	.	.	.
Cc1oc(-c2cccc(Cl)c2)nc1CN1CCC(C(=O)NCc2ccc(F)cc2)CC1	.	.	.	.	.	54
O=C(O)CSCCc1ccccn1	-81.6	.	.	.	.	.
CCOC(=O)c1c(C)[nH]c(C(=O)COC(=O)/C=C/c2ccc(OC(F)F)cc2)c1C	.	.	.	.	.	.
Cc1[nH]c2ccccc2c1/C=N/NC(=O)c1cccc(F)c1	-65.5	.	.	.	.	.
CC1=CC(C)(C)N(C(=O)c2ccc(F)cc2)c2cc3c(cc21)OCO3	.	.	.	.	.	72
CC(=O)NC(c1ccco1)c1cc(Cl)c2ccc(N3CCCCC3)nc2c1O (stereo not given)	.	.	.	/	.	.
COc1ccc(C(=O)Oc2c(C)occc2=O)cc1OC	.	.	.	.	.	.
CCOC(=O)c1cc(OC)c2cccc(CN3CCCC(C)(C(=O)NCCOC)C3)c2c1 (stereo not given)	/	/	/	.	/	/
CCC(C)NC(=O)CN1C(=O)NC2(CCc3ccccc3C2)C1=O (stereo not given)	.	.	.	.	.	.
O=C(CCc1nnc2ccc(NCc3ccccc3)nn12)NCC1CCN(C2CCCC2)C1 (stereo not given)	-83.9	.	.	.	.	.
COCC(=O)Nc1cc(C(=O)N2CC3(C)CC2CC(C)(C)C3)c2c(c1)nc(-c1ccncc1)n2C (stereo not given)	/	/	/	.	/	/
O=C(COC(=O)CC1Sc2ccccc2NC1=O)NCc1ccccc1 (stereo not given)	.	.	.	.	.	36.8
OCCOCCOc1ccccc1OCCOCCO	-86.1	.	.	.	.	.
CN(C)S(=O)(=O)N1CCC(Oc2ccc(C(=O)NC3Cc4ccccc4C3)cc2)CC1	.	.	.	.	.	.
Cc1ccc(C)c(S(=O)(=O)NCc2ccc(C(=O)N3CCN(C)CC3)cc2)c1	-32	.	.	.	.	.
CC1CCN(S(=O)(=O)c2ccc(C(=O)Nc3sc4c(c3C(N)=O)CC(C)(C)NC4(C)C)cc2)CC1	.	.	.	.	.	.
SMILES	D1 antag	TRHR agonist	D1 potentiator	GRP78 ERSR act	TRHR enhancer	D1 agonist
CCN(CC)CCNC(=O)c1ccc(-n2c(C)cc3c2CCCC3=O)cc1	.	.	.	.	.	.
CCOc1ccc(C(=O)N(Cc2nc(-c3cccc(C)c3)no2)C(C)C)cc1	.	.	.	.	.	47.3
Cc1ccccc1NC(=O)COC(=O)c1cccnc1	.	.	.	.	.	.
CCCCNC(=O)c1onc(CSc2ccc(C)c(C)c2)c1C(=O)O	-32	.	.	.	.	.
CSc1ccc(C2CC(=O)Nc3c2c(=O)n(C)c(=O)n3C)cc1 (stereo not given)	.	.	.	.	.	.
COc1cccc(OCC(O)CN2CCC(Cc3ccccc3)CC2)c1 (stereo not given)	-31	.	.	.	.	.
Cc1ccc(-c2nc(CN3CCCC(C(=O)N4CCOCC4)C3)c(C)o2)cc1 (stereo not given)	-34	.	.	.	.	.
O=S(=O)(Cc1ccccc1Cl)N1CCN(Cc2ccc3c(c2)OCO3)CC1	-34	.	.	.	.	41

Assay outcomes: PubChem, National Center for Advancing Translational Sciences (NCATS)
